Sampled rows, rich in hits. Any-hit rate of the full collection: about 1.9%.
RXFP1 agonist – agonists of human relaxin receptor RXFP1; Q9HBX9; HEK293T-RXFP1 cAMP TR-FRET, 30 min; response scale: percent of porcine relaxin response, buffer zero; Potency, µM (doses to about 57.5 µM), without a hit: at the top dose activation, actives largely listed as activators; hit rate 0.3% among 370,000; AID 2676; further: potency means the concentration at half of the fitted maximal effect; on the % scale 0 is the no-effect control and ±100 the full control effect; nearly all actives have a fitted effect of over 60% in size
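cAMP rise read by TR-FRET after 30 min, 37C compound exposure (up to 58 uM) in RXFP1-transfected HEK293 cells with Ro 20174 present. EC50 from Hill-equation fits, with 29 nM porcine relaxin as 100% and buffer as basal.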
Giardia killer – Giardia lamblia killing | Giardia lamblia trophozoite viability | hit rate 0.15% among 340,000 | activity change, % at 7.66 µM, hits read low | AID 540267; in the data active means activity change below about -80%; inconclusive means between about -30% and that limit;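 further: parasites exposed to compound for two days anaerobically before the ATP read; on the % scale 0 is the no-effect control and ±100 the full control effect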
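Each well holds 100 Giardia trophozoites and compound. After two days (48 hrs) at 37 deg C in anaerobic conditions, ATP is quantified by luminescence.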
RXFP1 antag – blocks the human relaxin receptor RXFP1. Q9HBX9. HEK293-RXFP1, relaxin-stimulated cAMP HTRF, 30 min; active compounds read low. activity change, negative = inhibition, % at 57.5 µM. hit rate 0.59% among 350,000;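 active means activity change of -60% or lower, but not beyond a set lower limit; inconclusive means change between -60% and -40%, or beyond the set limit; inactive means change above -40%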; further: on the % scale 0 is the no-effect control and ±100 the full control effect
NPSR antag – neuropeptide S receptor (human) antagonism, cAMP | Potency, µM (series often up to 38.3 µM), for inactives: at the top dose activity change, negative = inhibition, hits mostly inhibitors | hit rate 1% among 220,000 | AID 1461 | Q6W5P4 | CHO-NPSR cells, cAMP TR-FRET, antagonist mode; further: potency means the concentration at half of the fitted maximal effect; on the % scale 0 is the no-effect control and ±100 the full control effect; nearly all actives have a fitted effect of over 50% in size
BRCA1 expr act – BRCA1 expression activation; MCF7-BRCA1-FFLuc reporter, luminescence, 48 h; response scale: scaled: vehicle 0%, 10 µM genistein 100%; Potency, µM (series often up to 46.1 µM), for the others: top-dose activation, actives largely listed as activators; hit rate 1.1% among 380,000; further: potency means the concentration at half of the fitted maximal effect; nearly all actives have a fitted effect of over 80% in size
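MCF7-BRCA1-FFLuc, 2000 cells/well; 2 h attach, 37 °C/5% CO2; compound 48 h; luciferase substrate 15 min; luminescence end-point. Norm. to genistein 10 microM max activation and DMSO; concentration-response curves fitted.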
IL2 activator – activators of IL-2; IL-2 activation reporter assay, cell-based qHTS; stimulated with anti-CD3/CD4/CD28 beads; in transgenic mouse T cells; activation, % (series mostly up to about 46 µM); hit rate 0.065% among 360,000; in the data active means activation above about 50%; inconclusive means mostly about 30% to 49%; further: 0% is about no effect
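Readout is EGFP and DsRed signal by fluorescent plate cytometry after 18 h at 37 degrees C. Transgenic mouse T cells (750/well) received compound for 60 min before bead stimulation (anti-CD3, anti-CD4, anti-CD28); memory T cells served as non-tolerant control.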
* hit, by the source's call; ? = inconclusive; · = no result shown; ! = repeats disagree; [ ] = another dose, or the depositor's remark. Unless noted, the call rests on the fitted dose curve; in most records, active means well fitted curve in the direction sought with a large enough effect; inconclusive means small, poorly fitted or top-dose-only effect, or another doubt; inactive means no such curve, though single readings can be large; an effect the other way counts as inactive or inconclusive.

SMILES	RXFP1 agonist	Giardia killer	RXFP1 antag	NPSR antag	BRCA1 expr act	IL2 activator
CCCCc1ccc(NC(=O)CSc2nc(=O)n(CCN(C)C)c3c2CCC3)cc1	0%	-15	-85*	·	-74%	2
COc1ccc(N/N=C(\C#N)C(=N)N2CCCCC2)cc1	-4%	-13	0	34%	7.9µM*	1
Cc1ccc(C(=O)CC(=O)c2ccccc2)cc1	-1%	15	6	·	5µM*	-1
COc1ccc(Nc2nc(-c3sc(C)nc3C)cs2)cc1	0%	-3	-61*	·	-40%	1
CCCn1cc(S(=O)(=O)c2cc(C)ccc2C)c(=O)c2cc(F)c(N3CCN(CC)CC3)cc21	-1%	·	-1	·	·	·
Cc1ccc2sc(NC(=O)c3ccc4c(c3)OCCO4)nc2c1C	0%	·	-8	·	·	·
CC(C)c1ccc(Nc2nc(CC(=O)O)cs2)cc1	2%	-6	-12	26%	5µM*	-1
Cc1ccc(-c2cc(C(=O)N3CCCc4ccccc43)no2)cc1	0%	11	-30	-26%	3.2µM*	-1
Cc1ccc(NC(=O)Nc2ccc3c(c2)CCC3)cc1C	-5%	9	4	·	33%	-1
O=C(Nc1ccccc1C(F)(F)F)N1CCC(CN2CCc3ccccc3C2)CC1	6%	·	-12	·	·	·
Cc1ccc(CC(=O)Nc2cccc(C)n2)cc1	2%	-4	3	4%[46.1 µM]	10µM*	-2
Cc1ccc(Nc2nc(NCc3ccco3)nc3nccnc23)c(C)c1	·	7	·	·	-16%	·
NS(=O)(=O)c1ccc(CNc2ccc3ccccc3n2)cc1	1%	4	9	·	8.9µM*	-2
Cc1ccc(C)c(NC(=O)N2CCc3ccccc3C2)c1	7%	-17	-2	·	3.5µM*	1
COc1c(C(=O)NNC(=O)c2ccccc2Cl)csc1Br	0%	0	3	-4%[7.67 µM]	10µM*	1
C=C[C@@]1(C)C[C@H](OC(=O)CSC(C)(C)CNC(=O)[C@@H](N)C(C)C)[C@@]2(C)C(C)CC[C@@]3(CCC(=O)[C@@H]32)[C@H](C)[C@H]1O (some centres not stated)	·	·	·	·	0%	·
CCOC(=O)c1sc(NC(=O)Nc2ccccc2F)nc1C	-1%	-26	-5	-19%	-33%	1
COc1ccc2ccccc2c1/C=N/Nc1ccc(Cl)c(C(=O)O)c1	4%	1	6	·	69%	0
COc1ccc(N2CCN(C(c3ccccc3)c3nnnn3C(C)C)CC2)cc1 (configuration not stated)	·	-2	·	·	0%	·
COc1ccc2c(c1)Sc1ccccc1N2	0%	17	0	-15%	-44%	-6
CCC1(C)Cc2c(sc3nc(SC)n(Cc4ccccc4)c(=O)c23)CO1 (configuration not stated)	0%	13	-3	?	13µM*	1
CN(C)c1ccc(C=O)c(F)c1	·	·	·	·	9%	·
CCc1nnc(NC(=O)CSc2nc(-c3ccccc3)cc(-c3ccc(F)cc3)c2C#N)s1	11%	-1	24	10µM*	-29%	-3
COc1ccccc1C(O)c1nccn1Cc1ccccc1 (configuration not stated)	·	5	·	·	8%	·
O=C(NCC(c1cccs1)S(=O)(=O)c1cccs1)c1ccc(Cl)cc1 (configuration not stated)	1%	·	·	·	·	·
Cc1ccc(CSc2nc3cccnc3n2Cc2ccc(C(=O)NC3CCCCC3)cc2)cc1	20µM*	·	-4	·	·	·
O=S(=O)(c1ccc(F)cc1)N1CCN(c2nc(-c3cccs3)nc3cc(Cl)ccc23)CC1	·	-4	·	·	1%	·
